Reference: PubChem BioAssay (NCATS)
Inconclusive results are not listed. Calls of active or inactive are those of the source. Unless noted, the rule behind the calls is not given here.

Legend:
[1] = qHTS profiling of the MIPE4 collection as inhibitors of Plasmodium falciparum (3D7) proliferation (AID 743344);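 note: scaled between DMSO vehicle wells and 0.29 µM artemisinin as full inhibition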; details: P. falciparum 3D7 in erythrocytes, SYBR Green DNA fluorescence, 72 h; at 28.5 µM unless noted
Summary of the method: (§1)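 Parasite DNA was quantified by SYBR Green I fluorescence (ex 485, em 535 nm) after overnight lysis in saponin/Triton buffer at room temperature. Cultures at 0.3% parasitemia and 2.5% hematocrit were first exposed to compound for 72 h at 37 C; signals were normalised to artemisinin (0.29 uM) and vehicle wells.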

[2] = qHTS profiling of the MIPE4 collection as inhibitors of Plasmodium falciparum (DD2) proliferation (AID 743345); details: P. falciparum Dd2 in erythrocytes, SYBR Green DNA, 72 h; at 28.5 µM unless noted
Summary of the method: as §1

[3] = qHTS profiling of the MIPE4 collection as inhibitors of Plasmodium falciparum (DD2) proliferation (Rep 2) (AID 743346); details: P. falciparum Dd2 in erythrocytes, SYBR Green DNA, 72 h; at 28.5 µM unless noted
Summary of the method: as §1

[4] = qHTS profiling of the MIPE4 collection as inhibitors of Plasmodium falciparum (HB3) proliferation (AID 743347);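 note: plate controls were DMSO vehicle wells for no effect and artemisinin wells for full effect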; details: P. falciparum HB3 in erythrocytes, SYBR Green DNA, 72 h; at 28.5 µM unless noted
Summary of the method: as §1

[5] = High-throughput drug toxicity screening in the BPDCN cell line Gen2.2 (AID 1224824); details: Gen2.2 BPDCN cells; at 45.8 µM (top of the series) unless noted;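 note: cells exposed to compounds for 48 h before reading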
Summary of the method: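 Readout is ATP luminescence from Gen2.2 cells after two days of drug exposure in serum-containing medium at 37 °C. Values express percent activity, with vehicle defining full signal and 9.2 uM bortezomib defining zero.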

[6] = High-throughput drug toxicity screening in the BPDCN cell line Cal-1 (AID 1224825); details: Cal-1 BPDCN cell viability, qHTS; at 45.8 µM (top of the series) unless noted
Summary of the method: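 Percent activity derived from CellTiter-Glo luminescence, scaling DMSO to 100% and 9.2 uM final bortezomib to 0%. BPDCN Cal-1 cells (500/well, RPMI plus 10% FBS) incubated with compounds 48 hours at 37C before reading.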

[7] = qHTS assay for measurement of the activity of small molecule inhibitors on Zika virus induced Caspase-3 activity in human iPSC derived neural progenitor cells (hNPCs) (AID 1224857; active = well fitted curve in the direction sought with a large enough effect; an effect the other way counts as inactive or inconclusive; note: nearly all actives have a fitted effect of over 65% in size; note: potency is the fitted concentration of half-maximal effect)
Summary of the method: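 Percent inhibition of virus-induced caspase-3/7 luminescence (Caspase-Glo), scaled between uninfected cells and Zika-infected cells. hNPCs received compound 1 hr before ZIKV at 2 FFU/cell, with 6 hours infection at 37 C.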

[8] = qHTS assay for measurement of the activity of small molecule inhibitors on Zika virus induced Caspase-3 activity in human astrocytoma cells (AID 1224859; active = well fitted curve in the direction sought with a large enough effect; an effect the other way counts as inactive or inconclusive; note: potency is the fitted concentration of half-maximal effect)
Summary of the method: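 Luminescent caspase-3/7 read-out (30 min reagent, room temperature) in human SNB-19 cells infected 6 h with ZIKV (2 FFU/cell) after 1 h compound pre-incubation; Data were normalised to uninfected and infected wells.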

[9] = qHTS Screen of the MIPE 4.0 Collection Against Ewings Sarcoma (RDES) (AID 1259252; active = well fitted curve in the direction sought with a large enough effect; an effect the other way counts as inactive or inconclusive; note: nearly all actives have a fitted effect of over 35% in size; note: potency is the fitted concentration of half-maximal effect)
Summary of the method: (§2)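 Cells plated in serum-containing RPMI (5% FBS) and treated with compound dilutions for 48 h. Readout luminescent viability; normalization relied on vehicle (no inhibition) and media-only columns (full inhibition).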

[10] = qHTS Screen of the MIPE 4.0 Collection Against Ewings Sarcoma (TC71) (AID 1259253; active = well fitted curve in the direction sought with a large enough effect; an effect the other way counts as inactive or inconclusive; note: potency is the fitted concentration of half-maximal effect; nearly all actives have a fitted effect of over 40% in size)
Summary of the method: as §2

[11] = qHTS Screen of the MIPE 4.0 Collection Against Ewings Sarcoma (EW8) (AID 1259255; active = well fitted curve in the direction sought with a large enough effect; an effect the other way counts as inactive or inconclusive;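 note: 100% = DMSO-treated cells and 0% = medium-only wells without cells; nearly all actives have a fitted effect of over 35% in size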)
Summary of the method: as §2

[12] = qHTS Screen of the MIPE 4.0 Collection Against Ewings Sarcoma (TC32) (AID 1259256; active = well fitted curve in the direction sought with a large enough effect; an effect the other way counts as inactive or inconclusive; note: nearly all actives have a fitted effect of over 45% in size; note: potency is the fitted concentration of half-maximal effect)
Summary of the method: as §2

[13] = qHTS assay to identify small molecule inhibitors of chordoma cells - UCH-1 (AID 1259355; active = well fitted curve in the direction sought with a large enough effect; an effect the other way counts as inactive or inconclusive; note: % is set by controls: 0 for no effect and ±100 for the full control effect; nearly all actives have a fitted effect of over 55% in size)
Summary of the method: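 800 cells/well, overnight attach; compounds pinned at 15 concs, then auranofin/camptothecin/doxorubicin/rubitecan/topotecan combo added; 48hr 37 C, 5% CO2; CellTiter-Glo, 30min RT, luminescence.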

[14] = qHTS assay to identify small molecule inhibitors of chordoma cells - UCH-2 (AID 1259356; active = well fitted curve in the direction sought with a large enough effect; an effect the other way counts as inactive or inconclusive; note: % is set by controls: 0 for no effect and ±100 for the full control effect)
[15] = qHTS profiling for inhibitors of Plasmodium falciparum (DD2) proliferation (AID 743323); details: lower = more inhibition; at 28.7 µM (top of the series) unless noted
Summary of the method: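 Parasite DNA quantified by SYBR Green fluorescence (ex 485, em 535 nm) after saponin/Triton lysis and overnight dark incubation. Cultures: 0.3% parasitemia, 2.5% hematocrit, 72 h, 37 C; data scaled between DMSO and 0.29 uM artemisinin.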

[16] = qHTS profiling for inhibitors of Plasmodium falciparum (HB3) proliferation (AID 743324; active = well fitted curve in the direction sought with a large enough effect; an effect the other way counts as inactive or inconclusive;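 note: 100% = DMSO vehicle wells and 0% = artemisinin-treated control wells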); details: Plasmodium falciparum HB3 blood-stage proliferation; at 28.7 µM (top of the series) unless noted
Summary of the method: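 SYBR Green fluorescence (485 ex/535 em) of lysed cultures, incubated overnight at room temperature in the dark, quantifies parasite DNA. Infected erythrocytes at 0.3% parasitemia and 2.5% hematocrit were exposed 72 h; values normalized to DMSO and 0.29 uM artemisinin controls.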

Structure (SMILES) | parasite growth, % of DMSO control [1] | parasite growth remaining, % of DMSO control (lower = more inhibition) [2] | parasite growth, % of control (lower = inhibition) [3] | growth, % of control [4] | cell viability, % of control (lower = more cytotoxic) [5] | viability (% of control) [6] | Potency [7] | Potency [8] | Potency [9] | Potency [10] | Potency [11] | Potency [12] | outcome [13] | outcome [14] | activity, percent of control [15] [%] | remaining proliferation (% of control), lower = more inhibition [16] [%]
Oc1cc(O)cc(C=Cc2ccc(O)c(O)c2)c1 | 39.8% | 76.7% | 32.1% | 50.9% | 3.35% | 3.72% | 23.5 µM (active) | 4.18 µM (active) | 20.9 µM (active) | 18.7 µM (active) |  |  |  |  |  | 
O=C(O)c1nc(=O)[nH]c(=O)[nH]1 | 88.8% [at 9.64 µM] | 106% [at 9.64 µM] | 93.6% [at 9.64 µM] | 89.9% [at 9.64 µM] | 161% [at 23.2 µM] | 99.2% [at 23.2 µM] | inactive | inactive | inactive |  | inactive | inactive | inactive | inactive |  | 
COc1ccc(CCC(=O)Nc2nc3ccc(Cl)cc3s2)cc1OC | 22.3% |  |  | 28.3% | 135% | 98.2% | inactive | inactive | 20.9 µM (active) | 18.7 µM (active) |  | 13.2 µM (active) |  |  |  | 
CO[C@@H]1C(N(C)C(=O)c2ccccc2)C[C@H]2O[C@]1(C)n1c3ccccc3c3c4c(c5c6ccccc6n2c5c31)C(=O)NC4=O (some centres not stated) | 17.5% | 8.87% | 122% | 28.7% | 247% | 28.3% | inactive | inactive | 4.18 µM (active) |  |  | 3.32 µM (active) |  |  | 103 | 120
O=C1CN2Cc3c(ccc(Cl)c3Cl)N=C2N1 | 82.8% | 91.6% | 85.1% | 85.4% | 198% | 96.9% | inactive | inactive | 23.5 µM (active) |  |  | 23.5 µM (active) |  |  | 93.4 | 46.3
CCC(=O)NCC[C@@H]1CCc2ccc3c(c21)CCO3 | 98.2% | 89.9% | 71.2% | 107% | 184% | 117% | inactive | inactive | inactive |  | inactive | inactive |  |  |  | 
